PfM18AAP inh = PfM18AAP inhibitors, malaria aminopeptidase, primary screen, biochemical, QFRET, recombinant enzyme; inhibition, % at 7.35 µM; AID 1822, 2009; H-Glu-NHMec fluorogenic cleavage; hit rate 1.2% among 290,000; M18 aspartyl aminopeptidase (Plasmodium falciparum 3D7);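 active means inhibition above the campaign mean inhibition over all tested compounds plus 3 SD, cut at about 28% in these data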
Cardio protect = cardioprotection against H2O2-induced cell death, primary screen, uHTS, H9c2 cells, ATPLite luminescence | hit rate 0.63% among 360,000 | protection from H2O2 cell death, % at 20 µM | AID 588492, 2011 | H9c2 cardiomyocytes, H2O2 injury protection, 2 h;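 active means compounds giving at least 50% protection of heart cells from peroxide-induced death in the single-dose screen, raw or plate-pattern-corrected value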
PfGluPho inh = PfG6PD enzyme inhibitors, primary screen, biochemical, fluorescence intensity, uHTS. inhibition, % at 20 µM. PfGluPho enzyme, NADPH resazurin-diaphorase fluorescence. AID 504690, 2011. hit rate 0.78% among 350,000. glucose-6-phosphate dehydrogenase-6-phosphogluconolactonase (Plasmodium falciparum 3D7);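 active means inhibition reaching at least a set limit at 20 µM in the primary screen, cut at about 59% in these data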
ALR H2O2 inh = inhibitors of human ALR sulfhydryl oxidase, primary screen, biochemical, H2O2 detection, HRP-luminol luminescence, single point. inhibition, % (concentration not given with the values). purified ALR, DTT oxidation. FAD-linked sulfhydryl oxidase ALR (Homo sapiens), P55789. hit rate 3.8% among 290,000;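 active means mean replicate inhibition above about 79%, with every replicate also reaching it, limit read from the data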
Target sequence (P55789 whole entry, looked up): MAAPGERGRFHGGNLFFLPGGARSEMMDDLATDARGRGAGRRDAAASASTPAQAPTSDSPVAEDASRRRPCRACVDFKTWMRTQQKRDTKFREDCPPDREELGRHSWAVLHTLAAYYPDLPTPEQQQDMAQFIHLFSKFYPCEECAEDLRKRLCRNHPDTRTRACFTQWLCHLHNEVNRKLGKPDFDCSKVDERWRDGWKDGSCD
PHOSPHO1 inh = PubChem AID 1565 | inhibition, % at 13.3 µM | hit rate 1.1% among 290,000 | Phosphoethanolamine/phosphocholine phosphatase (Homo sapiens), Q8TCT1 | recombinant PHOSPHO1, absorbance phosphatase assay; in the data active means inhibition above about 60%
Target sequence (Q8TCT1 whole entry, looked up): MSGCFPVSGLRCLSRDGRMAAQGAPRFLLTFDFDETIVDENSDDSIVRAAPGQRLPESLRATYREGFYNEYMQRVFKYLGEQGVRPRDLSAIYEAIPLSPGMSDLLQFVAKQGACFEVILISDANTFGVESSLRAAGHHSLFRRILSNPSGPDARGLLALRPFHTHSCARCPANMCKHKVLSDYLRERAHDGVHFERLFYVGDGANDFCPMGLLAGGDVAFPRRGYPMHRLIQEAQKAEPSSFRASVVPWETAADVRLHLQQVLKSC
Each line names hits and unclear results; the compound was inactive in the other large screens. This is a sample that favours compounds with a hit; in the whole collection about 5.6% have one here.

CCNC(=O)C1(C)CCN(C(=O)c2cccc(C(F)(F)F)c2)C1 (stereo unspecified)	none (no result: PfM18AAP inh, PfGluPho inh, ALR H2O2 inh, PHOSPHO1 inh)
O=C(Cn1c(=O)oc2cc(S(=O)(=O)N3CCCC3)ccc21)Nc1ccccn1	none (no result: PfM18AAP inh, PfGluPho inh, ALR H2O2 inh, PHOSPHO1 inh)
COc1ccccc1/C=C/C=N/n1c(-c2cc(C)[nH]n2)n[nH]c1=S	ALR H2O2 inh inconclusive, PHOSPHO1 inh 62.2
Cc1cccc(Nc2nnc(SCC(=O)Nc3ccc(C(=O)O)cc3)s2)c1	ALR H2O2 inh 94
NS(=O)(=O)c1ccc(NC(=O)CSc2ncn[nH]2)cc1	none
Cc1cccc(S(=O)(=O)NC(=O)C2(C)CCN2C(=O)Cc2cc(F)ccc2F)c1 (stereo unspecified)	none (no result: PfM18AAP inh, PfGluPho inh, ALR H2O2 inh, PHOSPHO1 inh)
O=C(N/N=C/c1ccc(O)cc1O)/C(=C/c1ccccc1)CCO	Cardio protect 57, ALR H2O2 inh 81
COc1ccc(NC(=O)c2ccc(=O)[nH]c2)cc1S(=O)(=O)N1CCCCC1	none (no result: Cardio protect, PfGluPho inh)
CCc1nnc(NC(=O)CSc2nnc(Cc3cc(=O)[nH]c(=O)[nH]3)n2-c2cccc(OC)c2)s1	ALR H2O2 inh 95.7
O=C(CCNc1cccc(Cl)c1)c1ccco1	ALR H2O2 inh 96.9
Cc1cccc(NC(=S)NNC(=O)c2ccccc2Br)c1	ALR H2O2 inh inconclusive
Cc1cccc2sc(NC(=O)c3ccc(Cl)s3)nc12	ALR H2O2 inh 97
CCN1C(=O)c2cccc3c(S(=O)(=O)N(C(C)=O)c4ccc(OC(C)=O)cc4)ccc1c23	none (no result: PfM18AAP inh, PHOSPHO1 inh)
Cc1c(C(=O)NCc2cccnc2)sc2nc(-c3ccccc3)cn12	ALR H2O2 inh 90
O=C(CNS(=O)(=O)c1ccc2ccccc2c1)OCc1csc(-c2ccccc2)n1	ALR H2O2 inh 99
CCC(C(=O)NC1CC1)n1nc(C)c2c(C)n(-c3ccccc3)nc2c1=O (stereo unspecified)	PHOSPHO1 inh 65
COc1cc(C2C(C#N)=C(N)Oc3n[nH]c(-c4cccs4)c32)cc(OC)c1O (stereo unspecified)	PfM18AAP inh 28, ALR H2O2 inh 89
Cc1ccc(C)c(C(C)NC(=S)NCc2ccc(F)cc2)c1 (stereo unspecified)	none
CC1(C)Cc2c(c(-c3ccccc3)nc3[nH][nH]c(=O)c23)CO1	ALR H2O2 inh 99
O=C(c1ccc(Br)o1)N1CCN=C1SCc1cccnc1	ALR H2O2 inh 100
CCCNc1c(NS(=O)(=O)c2cccs2)c(=O)oc2ccccc12	none
COc1cc(SC#N)ccc1N=Cc1c(C)[nH]n(-c2ccc(C)c(C)c2)c1=O	ALR H2O2 inh 94
CN(c1ccccc1)S(=O)(=O)c1cccc(C(=O)NCCc2ccc(O)c(O)c2)c1	PfM18AAP inh 40, ALR H2O2 inh 93
CC1CC(=Cc2ccc([N+](=O)[O-])cc2)C(=O)O1 (stereo unspecified)	none (no result: PfM18AAP inh, ALR H2O2 inh, PHOSPHO1 inh)
CCn1c(SCC(=O)Nc2ccc(N3CCOCC3)cc2)nnc1C1CC1	ALR H2O2 inh 99 (no result: PfM18AAP inh, PHOSPHO1 inh)
O=C(c1ccc(Cl)cc1)N1CCCC(C(=O)N2CCc3ccccc3C2)C1 (stereo unspecified)	PHOSPHO1 inh 60
CSc1nccc(N/N=C/c2ccccc2)n1	none
CCN(CC)S(=O)(=O)c1ccc(Cl)c(NC(=O)COC(=O)c2nc3nc(C)cc(C)n3n2)c1	none (no result: PfM18AAP inh, PHOSPHO1 inh)
Oc1ccccc1Cc1c(O)ccc2ccccc12	ALR H2O2 inh 91 (no result: PfM18AAP inh, PHOSPHO1 inh)
O=C(COC(=O)Cc1n[nH]c(=O)c2ccccc12)NNC(=O)c1ccc(Br)cc1	Cardio protect 53 (no result: PfM18AAP inh, PHOSPHO1 inh)
Cc1ccc(NC(=O)C2CC(O)CN2C(=O)OCc2ccccc2)cc1C (stereo unspecified)	none (no result: ALR H2O2 inh, PHOSPHO1 inh)
CCOc1ccccc1NC(=S)NCc1ccco1	PHOSPHO1 inh 82
COc1ccc(S(=O)(=O)NCC2CCCN(Cc3cccnc3)C2)cc1 (stereo unspecified)	none
CC(=O)N1CCN=C1SCc1c(F)cccc1Cl	ALR H2O2 inh 98
COc1ccccc1/C=N/NC(=O)c1nnn(-c2nonc2N)c1-c1ccccc1	none
Cc1ccc(SCC(=O)Nc2ccc(F)cc2[N+](=O)[O-])cc1C	ALR H2O2 inh 96
O=[N+]([O-])c1ccc2nc(C3CCCCC3)[nH]c2c1	ALR H2O2 inh 97
O=C(NNC1=Nc2cc([N+](=O)[O-])ccc2OC1)c1ccccc1Cl	none
O=C(c1ccc2snnc2c1)N1CCOCC1	none
NNC(=O)C1COc2cc3ccccc3cc2O1 (stereo unspecified)	none
COc1cc(/C=C/C(=O)Nc2ccc3nc4n(c(=O)c3c2)CCCC4)cc(OC)c1OC	Cardio protect 54
CC1CN(C(=O)c2ccccc2OCc2ccccc2Cl)CC(C)O1 (stereo unspecified)	none (no result: PfM18AAP inh, PHOSPHO1 inh)
Cc1cc(C)cc(Nc2nc3c([nH]2)c(=O)n(C)c(=O)n3C)c1	none
O=C(NC(=S)Nc1ccccc1N1CCOCC1)c1ccco1	ALR H2O2 inh 96.3
CN(C)c1ccc(C(=O)NC2(N3CCC3=O)CCCC2)cc1	ALR H2O2 inh 100
Fc1ccc(/C=N/n2c(-c3cccs3)n[nH]c2=S)cc1	PHOSPHO1 inh 71.0
COc1ccc(CCNC(=O)C(=O)NCC2CCCN2S(=O)(=O)c2cc(C)ccc2C)cc1 (stereo unspecified)	Cardio protect 76 (no result: PfM18AAP inh, PHOSPHO1 inh)
CCOc1ccc(NC(=O)c2ccccc2NC(=O)c2cccnc2)cc1	none
COc1cc(/C=N\NC(=O)c2ccc(Cn3nc([N+](=O)[O-])c(Cl)c3C)o2)ccc1O	ALR H2O2 inh 95
CCOc1ccc(C(c2c(O)nc(SC)n(C)c2=O)c2c(O)nc(SC)n(C)c2=O)cc1	ALR H2O2 inh 98
O=C1CC(O)(C(F)(F)F)Oc2c1ccc1ccccc21 (stereo unspecified)	none
CCCn1c(SC(C(=O)Nc2cccc(OC)c2)c2ccccc2)nc2ccccc2c1=O (stereo unspecified)	Cardio protect 50
[N-]=[N+]=NCC/C=C\C1NS(=O)(=O)OCC1O (stereo unspecified)	none
CC(C)CC1Nc2ccc(C(=O)NCCCN3CCCCC3C)cc2NC1=O (stereo unspecified)	none
C=C(C)Cn1c(-c2ccncc2)n[nH]c1=S	none
CN1C(=O)CN(CCN2CC(=O)N(C)C(=O)C2)CC1=O	none (no result: PfM18AAP inh, ALR H2O2 inh, PHOSPHO1 inh)
O=S(=O)(c1ccc(Br)s1)N1CCC(Cc2ccccc2)CC1	none
COc1ccccc1NC(=S)NNC(=O)c1c(Cl)c(C)nn1C	ALR H2O2 inh 86
Cc1cc(NC(=O)c2cccs2)n(-c2ccccc2)n1	ALR H2O2 inh 86
Cc1ccc(NC(=O)CSc2nncs2)cc1Cl	ALR H2O2 inh 99 (no result: PfM18AAP inh, PHOSPHO1 inh)
O=C(CN1CCCCC1)Nc1nc(-c2ccc(F)c(F)c2)cs1	Cardio protect 55
COc1ccc(-c2n[nH]c(=S)n2/N=C/C=C\c2ccccc2OC)cc1	PHOSPHO1 inh 66.3 (no result: ALR H2O2 inh)
COc1cc(/C=C/C(=O)C2C(=O)C=C(C)OC2=O)cc(OC)c1O (stereo unspecified)	PfM18AAP inh 31, ALR H2O2 inh 99
CCCCNc1c(-c2ccc(-c3ccc(C(C)=O)cc3)c(OC)c2)nc2cnccn12	none (no result: PfM18AAP inh, ALR H2O2 inh, PHOSPHO1 inh)
Cc1cccc(NC(=O)CSc2nc3nc(C)cc(C)c3c(=O)[nH]2)c1	none
Cc1cc(-c2n[nH]c(=S)n2/N=C/C=C/c2ccccc2)n[nH]1	none
Cc1ccc(/C=C/C(=O)c2ccc(O)cc2)cc1	none
COCCn1nnnc1C(c1ccccc1OC)N1CCN(c2ccccc2)CC1 (stereo unspecified)	ALR H2O2 inh 84
CCOC(=O)c1c(CSC(=N)N)n(-c2ccccc2)c2cc(Br)c(OC(C)=O)cc12	none
COc1ccc(/C=C/C(=O)OCC(=O)Nc2cccc(S(=O)(=O)NC3=NCCCCC3)c2)cc1	none (no result: PfM18AAP inh, PHOSPHO1 inh)
CCOc1ccc(C(=O)NC(C(=O)NCc2cccnc2)C(C)C)cc1 (stereo unspecified)	none
COc1cc(NC(=O)c2ccco2)c(OC)cc1NC(=O)CSc1ncc(-c2ccc(F)cc2)[nH]1	PHOSPHO1 inh 74
CCn1c(CC(=O)Nc2ccc(F)cc2)nnc1SCC(=O)Nc1nnc(C)s1	none

Assay outcomes: PubChem, several laboratories
